Measured values as given in PubChem BioAssay AID1835 (Johns Hopkins Ion Channel Center, 2009).
About 750 (31%) of roughly 2,400 compounds were called active. This is one part of the list. A number with no mark means an inactive call.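 How the source made its calls: active means median signal gain over dofetilide-blocked control wells reaching their mean plus 3 SD, so readout 1 at least 0; inactive means the rest.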

target: Voltage-gated inwardly rectifying potassium channel KCNH2 (Homo sapiens) (UniProt Q12809); test: modulators restoring hERG flux under dofetilide – cell-based, thallium flux, duplicate retest, dofetilide IC70, confirmation (AID 1835); details: hERG cell line, FluxOR thallium flux, dofetilide-blocked; at 10 µM; stronger effect = higher value
Sequence (Q12809 whole entry, looked up): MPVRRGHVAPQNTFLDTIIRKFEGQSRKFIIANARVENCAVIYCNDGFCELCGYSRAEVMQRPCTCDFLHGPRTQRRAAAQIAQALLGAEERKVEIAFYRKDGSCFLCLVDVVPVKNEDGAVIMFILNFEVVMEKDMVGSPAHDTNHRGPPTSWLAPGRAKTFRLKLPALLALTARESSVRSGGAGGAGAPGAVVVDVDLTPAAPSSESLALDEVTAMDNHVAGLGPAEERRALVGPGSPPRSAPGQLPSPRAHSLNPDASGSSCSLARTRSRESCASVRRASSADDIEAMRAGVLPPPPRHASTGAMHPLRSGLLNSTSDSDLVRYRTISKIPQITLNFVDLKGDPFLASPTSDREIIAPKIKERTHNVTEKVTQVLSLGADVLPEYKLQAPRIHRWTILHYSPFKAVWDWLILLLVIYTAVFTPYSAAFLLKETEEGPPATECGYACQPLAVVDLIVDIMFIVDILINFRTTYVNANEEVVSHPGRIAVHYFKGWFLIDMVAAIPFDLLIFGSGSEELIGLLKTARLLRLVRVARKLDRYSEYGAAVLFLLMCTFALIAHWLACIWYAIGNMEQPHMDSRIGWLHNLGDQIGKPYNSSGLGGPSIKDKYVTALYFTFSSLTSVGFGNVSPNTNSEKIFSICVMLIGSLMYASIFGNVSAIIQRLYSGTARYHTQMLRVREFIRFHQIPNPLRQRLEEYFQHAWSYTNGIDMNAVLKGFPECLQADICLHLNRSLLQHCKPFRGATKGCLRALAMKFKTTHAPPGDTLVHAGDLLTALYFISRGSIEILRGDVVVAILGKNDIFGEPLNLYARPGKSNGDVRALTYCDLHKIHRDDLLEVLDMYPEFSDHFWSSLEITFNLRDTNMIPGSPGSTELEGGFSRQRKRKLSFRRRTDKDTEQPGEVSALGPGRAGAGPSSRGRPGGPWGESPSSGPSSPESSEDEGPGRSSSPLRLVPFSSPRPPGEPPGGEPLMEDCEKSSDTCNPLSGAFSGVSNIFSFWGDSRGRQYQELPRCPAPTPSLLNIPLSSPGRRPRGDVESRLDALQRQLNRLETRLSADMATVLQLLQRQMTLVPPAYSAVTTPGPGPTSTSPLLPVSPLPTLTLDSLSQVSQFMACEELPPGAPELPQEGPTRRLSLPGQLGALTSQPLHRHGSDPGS

SMILES	activity increase over dofetilide control, less the hit threshold
Cc1oc(-c2cccs2)nc1CN1CCC(C(=O)N2CCCC2)CC1	-11%
C=C(C)CNC(=S)Nc1nc2c(cc1C(=O)OCC)CCCC2	-4%
CCOc1ccc(N=Nc2cc(C(C)C)ccc2O)cc1	-9%
Cc1ccc(C(=O)CC(=O)c2ccccc2C)c(O)c1	-3%
COc1cccc(C(=O)NNC(=O)C(=O)Nc2ccc(C)c(Cl)c2)c1	54% (active)
CN1CCN(c2ccc(NC(=O)c3ccc(Br)o3)cc2)CC1	-2%
O=C(Nc1ccsc1C(=O)O)c1ccccc1Cl	-16%
S=C(NCCc1ccccc1)NCCN1CCOCC1	-10%
CCCCCCCc1c(O)nc(SCC(=O)O)[nH]c1=O	-6%
CCCCCCCCCCn1c2c(c(=N)c3c1CCC3)CCC2	49% (active)
CN(C)c1ccc(N=Nc2ccc(C(=O)O)cc2)cc1	-4%
CCN1C(=O)C2(/C(=C(\O)c3ccc4c(c3)OCCO4)C(=O)C(=O)N2CCCOC)c2ccccc21 (stereo not drawn)	-11%
Cc1c(C)c2ccc(OCC(=O)N[C@@H](Cc3ccccc3)C(=O)O)cc2oc1=O	2% (active)
COc1cc(NC(=O)c2ccc3c(c2)OCO3)ccc1NC(=O)c1cccs1	-22%
O=C(Nc1nc(-c2ccccc2)c(-c2ccccc2)o1)c1ccc(F)cc1	17% (active)
O=C(CCN1C(=O)/C(=C\C=C\c2ccccc2)SC1=S)Nc1ccc(C(=O)O)cc1	26% (active)
CCOC(=O)c1cnn(-c2nc(SC)nc3sc4c(c23)CCCC4)c1N	-1%
O=C(O)C1C2CCC(O2)C1C(=O)Nc1ccc(F)c(Cl)c1 (stereo not drawn)	-7%
C=CCN(c1ccccc1)S(=O)(=O)c1cccc(C(=O)Nc2nnc(SCC)s2)c1	-4%
O=C1Nc2ccc(Br)cc2C1Cc1ccccc1F (stereo not drawn)	-17%
Cc1c(N2C(=O)/C(=C\c3ccccc3O)SC2=S)c(=O)n(-c2ccccc2)n1C	14% (active)
CCCn1nnnc1NC(=O)c1cc(Cl)ccc1Cl	-8%

SMILES	activity increase over dofetilide control, less the hit threshold
O=C(NC(=S)Nc1nc(-c2ccc([N+](=O)[O-])cc2)cs1)c1ccco1	16% (active)
CCOC(=O)c1sc2nc(C)[nH]c(=S)c2c1C	21% (active)
O=C(NC(=S)Nc1ccccc1N1CCCC1)c1ccc([N+](=O)[O-])cc1	4% (active)
Cc1cnc(NC(=O)CN2CCN(c3ccccc3F)CC2)s1	-5%
O=C(NC(=S)Nc1ccccc1)c1cncc(C#Cc2ccccc2)c1	-8%
CCC1(C)CC2(CCCN(CCC(=O)c3ccccc3)C2)CCO1 (stereo not drawn)	-34%
O=S(=O)(NC(=S)NC1CCCCC1)c1ccc(Br)cc1	12% (active)
CCC1CCc2c(sc(NC(=O)C3CC=CCC3C(=O)O)c2C#N)C1 (stereo not drawn)	2% (active)
CCCn1c(SCC(N)=O)nc2c(c1=O)C1(CCCC1)Cc1ccccc1-2	2% (active)
Cc1csc(NC(=O)c2cn3ccccc3n2)n1	-12%
Nc1nc2c(s1)CCCCCCCCCC2	-11%
CC(C)c1ccc(NC(=O)C2CC3CCC2C3)cc1 (stereo not drawn)	-10%
CCN(CC)CCOC(=O)C(c1ccccc1)c1ccccc1	-6%
Oc1ccc(N=Nc2ccccc2-c2nn[nH]n2)c(O)c1	6% (active)
O=C(CSc1ncnc2c1cnn2-c1ccc(Cl)cc1)NCc1ccc2c(c1)OCO2	-2%
Fc1ccccc1N1CCN(c2cnc3ccccc3n2)CC1	-9%
CCC(=O)NC(=S)NNC(=O)c1ccccc1[N+](=O)[O-]	-3%
Cc1ccc(OCCC(=O)OC(C)C(=O)NC2CC2)cc1 (stereo not drawn)	-12%
COc1ccc(Cl)cc1C(=O)Nc1cccnc1Cl	-8%
COC(=O)CSc1nc(N2CCCCC2)c2c(c1C#N)CCCC2	5% (active)
CCc1ccccc1N(CC(=O)NC(C)c1ccccc1)S(C)(=O)=O (stereo not drawn)	-15%
COc1ccc(C(=O)O)cc1S(=O)(=O)Nc1cccc(C(F)(F)F)c1	-4%

SMILES	activity increase over dofetilide control, less the hit threshold
O=C(Nc1ccccc1)O/N=C/c1ccncc1	-7%
Cc1ccc(C)c(/C=C/C(=O)c2ccccc(=O)c2O)c1	-3%
COc1cc(C2NC(=O)NC(C)=C2C(=O)OCC2CCCCC2)ccc1O (stereo not drawn)	-3%
O=C(Nc1cccnc1)c1ccc(COc2ccccc2Br)o1	-3%
COCCNC(=O)C1CCN(S(=O)(=O)N2CCC3(CC2)OCCO3)CC1	-21%
O=[N+]([O-])c1ccc(-c2ccc(/C=N/n3cnnc3)o2)c(Br)c1	12% (active)
CCn1cc(CCC(=O)NCc2cccc(OC)c2OC)c2ccccc21	-12%
CCCN1CCC(NC(=O)CC2C(=O)NCCN2Cc2cccc(OC)c2)CC1 (stereo not drawn)	-6%
Cc1onc(-c2ccccc2)c1C(=O)NC(=S)Nc1sc2c(c1C#N)CCCC2	-3%
Oc1c(N=NC(=S)Nc2ccccc2F)c2ccccc2n1Cc1ccccc1F	19% (active)
CN(c1ccccc1)S(=O)(=O)c1ccc(Cl)c(C(=O)Nc2nn[nH]n2)c1	-4%
Cc1[nH]n(-c2ccc(F)cc2)c(=O)c1/C=N/c1sc2c(c1C#N)CCCC2	41% (active)
O=C(NC(=S)N1CCN(Cc2ccc3c(c2)OCO3)CC1)c1cccc(Br)c1	48% (active)
C=CCN(CC=C)C(=S)NC(=O)Cc1cccc2ccccc12	17% (active)
S=c1[nH]c(-c2ccccc2)cs1	66% (active)
O=C(NCc1ccccc1)C(=O)Nc1nc(C23CC4CC(CC(C4)C2)C3)cs1	18% (active)
COc1ccc(C(=O)NC(=S)NCCO)cc1Br	-17%
C=CCNC(=S)Nc1sc2c(c1C(=O)OCC)CC(C)(CC)OC2 (stereo not drawn)	15% (active)
Cc1ccc(-n2ccc(=O)c(C(=O)Nc3ccc(S(=O)(=O)Nc4nccs4)cc3)n2)cc1	-3%
Cc1cccc(N2CCN(C(=O)C3CCN(S(=O)(=O)c4cccnc4)CC3)CC2)c1C	-8%
Cc1ccc2[nH]c(C(=O)O)c(-c3ccccc3)c2c1	-16%
CCCCCOCC1CC(C/C(C)=N/Nc2nc(-c3ccccc3)cs2)C(=O)O1 (stereo not drawn)	-5%

SMILES	activity increase over dofetilide control, less the hit threshold
CS(=O)(=O)c1sc(C(=O)NC(=S)Nc2ccc(OC(F)(F)F)cc2)c2c1C=CCC2	11% (active)
Cc1ccc(-c2noc(CCC(=O)NC3CCCC3)n2)cc1	-7%
CC12CCC(C(=O)NCc3ccc4c(c3)OCO4)(CC1=O)C2(C)C (stereo not drawn)	5% (active)
CCCc1nnc(NC(=O)CN2CCOCC2)s1	-19%
CCC(C)c1ccccc1NC(=O)C(C)NCCN(C)C (stereo not drawn)	-13%
C[n+]1ccccc1/C=C/c1ccc(C#N)cc1	6% (active)
Cc1ccc(C2C(C#N)=C(N)OC3=C2C(=O)CC(C)(C)C3)s1 (stereo not drawn)	-4%
Cc1ccc(N=Cc2cc(Br)cc(Cl)c2O)cc1	-10%
CCN(/N=C/c1ccc(Cl)cc1)c1cc(=O)n(C)c(=O)[nH]1	-20%
COC(=O)n1c(=S)oc2cc(Cl)ccc21	-13%
Cc1cccc(N2CCN(C(=O)Cc3c(C(=O)O)[nH]c4ccc(Cl)cc34)CC2)c1C	-14%
Fc1ccccc1NC(=S)N/N=C/c1ccccc1Br	-20%
CCOC(=O)Cc1csc(NC(=S)NC(=O)C(C)(C)C)n1	2% (active)
C=CCNc1sc(C(=O)C(C)(C)C)c(N)c1C#N	-14%
O=C(COc1ccc2ccccc2c1)NNC(=O)C(=O)Nc1ccccc1	55% (active)
CCOC(=O)N1CCN(C(=O)CSc2nc3c([nH]c4ccccc43)c(=O)n2CC)CC1	0%
Cc1ccc(NC(=O)c2ccc3c(c2)OCO3)cc1Cl	-10%
CCc1ccc2nc(NC(=O)c3cc(C)on3)sc2c1	10% (active)
CCC(Cc1ccccc1)n1c(=S)[nH]c2ccccc2c1=O (stereo not drawn)	4% (active)
CC(C)N1CC(C(=O)Nc2ccc(Cl)c(Cl)c2)CC1=O (stereo not drawn)	-8%
Cc1[nH]n2c(=O)cc(C(C)(C)C)nc2c1-c1ccccc1	14% (active)
CCc1ccc(NC(=O)C(=O)NNC(=O)COc2cccc(OC)c2)cc1	14% (active)

SMILES	activity increase over dofetilide control, less the hit threshold
CCCN1Cc2cccc(C(=O)NCc3cccs3)c2C1=O	-21%
O=C(Nc1ccc(Oc2cccnc2)cc1)c1cccc([N+](=O)[O-])c1	-6%
Nc1cccc2c1C(=O)N(CC(=O)NC13CC4CC(CC(C4)C1)C3)C2=O	-9%
Cc1ccc(S(=O)(=O)Nc2ccc(O)c3ccccc23)c(C)c1	5% (active)
O=C(NNc1nc2c(F)cccc2s1)c1cc(=O)c2ccccc2o1	6% (active)
O=C1c2ccccc2C(=O)N1CCc1nc(-c2ccccn2)no1	-12%
C=CCn1c(=S)[nH]c2nc3c(cc2c1=O)CCCC3	-9%
COC(=O)c1ccc(C(=O)NC(=S)Nc2nc3c(s2)CC(C)CC3)cc1 (stereo not drawn)	-10%
O=C(CCC1CCCC1)NNC(=O)c1cccc(Cl)c1	-7%
C/C=C(\C)CN1CCN(c2cccc(C)c2C)CC1	-24%
O=C(NC(=S)Nc1cc(C(F)(F)F)ccc1N1CCOCC1)c1ccco1	10% (active)
O=C(NC1CCCCC1)c1ccc(COCC(F)(F)F)o1	-5%
CC(C)(C)NC(=O)C(=O)NNC(=O)c1ccc(C(C)(C)C)cc1	38% (active)
O=C(COc1cccc(-n2cnnn2)c1)Nc1ccc([N+](=O)[O-])cc1	-1%
O=C(CN(C(=O)CNS(=O)(=O)c1ccc(F)cc1)c1cccc(F)c1)NCC1CCCO1 (stereo not drawn)	-17%
O=C1CCCN1C(=O)COc1ccccc1[N+](=O)[O-]	-13%
O=C(Cn1nc(-c2ccccc2)c2ccccc2c1=O)Nc1ccc(O)cc1	24% (active)
CCCCn1nnc(NC(=O)Cc2ccc(Cl)cc2)n1	-3%
CN1C(=O)C2(OCC(C)([N+](=O)[O-])CO2)c2ccccc21 (stereo not drawn)	-7%
Cc1ccc(/C=C/C(=O)c2ccccc(=O)c2O)c(C)c1	22% (active)
